In the library only some 3.4% were active in any assay of this set; here they are far more common.
FBW7 activator – human FBW7 E3 ligase activation, primary screen. Q969H0. AlphaScreen FBW7–phospho-cyclin E peptide binding, activator screen. normalized activity (activation), % at 26.1 µM. 650,000 tested, 0.13% active; in the data active = normalized activity above about 1.9%;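 note: purified mutant Fbw7 with reduced substrate affinity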
Target sequence (Q969H0 whole entry, looked up): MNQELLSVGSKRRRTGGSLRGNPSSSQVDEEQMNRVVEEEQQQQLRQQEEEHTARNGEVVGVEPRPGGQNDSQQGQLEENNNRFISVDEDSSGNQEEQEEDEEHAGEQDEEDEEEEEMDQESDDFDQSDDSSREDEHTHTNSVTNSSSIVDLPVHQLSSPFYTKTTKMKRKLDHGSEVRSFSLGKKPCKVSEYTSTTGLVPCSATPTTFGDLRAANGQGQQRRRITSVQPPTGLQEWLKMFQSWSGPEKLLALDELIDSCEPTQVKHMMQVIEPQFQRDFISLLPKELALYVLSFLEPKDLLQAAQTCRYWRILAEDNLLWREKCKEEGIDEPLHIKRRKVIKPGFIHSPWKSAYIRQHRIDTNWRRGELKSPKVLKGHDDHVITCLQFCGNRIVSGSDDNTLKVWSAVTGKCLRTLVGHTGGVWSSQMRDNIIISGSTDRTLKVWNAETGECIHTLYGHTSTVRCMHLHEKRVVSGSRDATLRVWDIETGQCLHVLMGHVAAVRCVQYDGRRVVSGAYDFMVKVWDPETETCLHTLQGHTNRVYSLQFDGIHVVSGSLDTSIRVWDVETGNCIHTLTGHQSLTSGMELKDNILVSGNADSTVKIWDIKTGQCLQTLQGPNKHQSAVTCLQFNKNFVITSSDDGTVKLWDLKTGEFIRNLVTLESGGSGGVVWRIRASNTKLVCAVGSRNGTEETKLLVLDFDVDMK
TEAD-YAP block – TEAD-YAP interaction inhibition. HEK-TIYL cells, TEAD-Gal4/YAP UAS-luciferase luminescence. inhibition, % at 9.12 µM. 640,000 tested, 1.4% active. AID 1259422; in the data active = inhibition above about 32%;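 note: 0% = median of test compound wells and 100% = reference inhibitor wells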
MITF inh – blocks human microphthalmia-associated transcription factor; AID 1259374; O75030; AlphaScreen MITF homodimerization, bead proximity signal; 650,000 tested, 0.91% active; inhibition, % at 2.6 µM; in the data active = inhibition above about 50%;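 note: 0% = vehicle wells with protein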
GPR151 activ – human GPR151 activation; 650,000 tested, 1% active; PathHunter beta-arrestin GPR151 cells, luminescence; activation, % at 11.2 µM; Q8TDV0; in the data active = activation above about 4.9%;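 note: 0% = median of compound wells and 100% = cells with positive control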
The depositor's hits bear a star; ! = a repeat was not active.

SMILES | FBW7 activator | TEAD-YAP block | MITF inh | GPR151 activ
Cc1ccc2nc(C3C(=O)c4ccccc4C3=O)ccc2c1 | 0.3 | 54.4* | 4.2 | 2.9
COc1ccc(-c2ccc(C=O)o2)cc1Cl | 0.1 | -8.8 | -4.2 | 0.7
O=C(Oc1ccccc1N1C(=O)C2C3CCC(C3)C2C1=O)c1ccccc1Cl (stereo not drawn) | -0.1 | 3.8 | -3.5 | 0.3
Cc1cnc(=O)[nH]c1SCc1ccc(Cl)c(Cl)c1 | -0.1 | 5.9 | -12.8 | 0.6
Cc1ncn(-c2ccc(Nc3ncc4cccc(-c5ncco5)c4n3)cc2)n1 | 0.7 | 70.2* | 42.5 | -1.1
COc1ccc(-c2[nH]c(-c3ccc4c(c3)OCO4)nc2-c2ccccc2)cc1 | -0.2 | 1.1 | -3.3 | 0.5
Cn1nnnc1Sc1ccc([N+](=O)[O-])cc1C(=O)Nc1ccc(C(F)(F)F)cc1 | -0.1 | 49.6* | -8.6 | 0.9
COc1cc(Cl)cc(/C=N/NC(=O)c2ccccc2O)c1O | -2.7 | 74.5* | 44.7 | -0.1
CSc1nc(N)nc(SCC(=O)Nc2ccc(C)cc2)c1C#N | 0.2 | -1.2 | 3.8 | -0.1
Cc1cc(C(N)=O)c2cc(S(=O)(=O)N3CCC(C)CC3)ccc2n1 | 0.1 | 21.4 | 10.2 | -1.3
CCOc1ccc2nc(N3CCC(C(=O)N4CCC(C(N)=O)CC4)CC3)sc2c1 | -0.1 | 19.4 | 0.6 | -1.1
O=C(O)CCCCN1C(=O)CSC1=S | 0.2 | 37.6* | 23.6 | -1.0
O=C(Nc1ccccc1)N1CCC2(CC1)NCCc1c2[nH]c2ccc(Cl)cc12 | -0.3 | 46.5* | 10.3 | -0.2
COc1ccc(O)c(/C=N/NC(=O)c2ccccc2O)c1 | 0.6 | 65.4* | 43.2 | 1.3
Cc1ccc(/C=C/C(=O)C2C(=O)c3ccccc3C2=O)cc1 | 0.0 | 41.4* | -25.2 | 0.1
CCCCNc1ncnc2sc(C)cc12 | 0.2 | 36.9* | 1.1 | -0.2
COc1ccc(C(=O)C[n+]2cccc3cc(OC)ccc32)cc1 | 0.0 | 52.9* | -5.3 | 0.3
Cc1nnnn1/C(=C\c1ccccc1)C(=O)N[C@H](c1nc2ccccc2[nH]1)C(C)C | -0.1 | 48.7* | 5.3 | 0.0
O=S(=O)(c1cccs1)N1CCN(c2cc(N3CCOCC3)ncn2)CC1 | -0.3 | 1.3 | 2.4 | -0.2
COc1ccc(OCC(=O)Nc2ccc(NC(=O)c3ccccc3)cc2)cc1 | 0.0 | 36.3* | -10.5 | 3.1
O=C(NCc1cccnc1)c1ccc2nc(Nc3ncccn3)sc2c1 | -0.1 | -32.3 | -14.7 | 0.9
CCOC(=O)C(C)Oc1ccc2cc(-c3ccc(OC)c(OC)c3)c(=O)oc2c1 (stereo not drawn) | 2.3* | 6.5 | -11.7 | -8.4
Nc1ncc(Br)cc1S(=O)(=O)Nc1cc(F)ccc1F | -0.1 | 2.0 | -20.9 | 4.3
Cc1c(C(=O)N/N=C/c2ccc(O)cc2O)nnn1-c1nonc1N | -0.8 | 75.2* | 32.9 | 1.5
Cc1ccc(C(=O)NC(=S)Nc2cccc(Cl)c2C)cc1 | 0.0 | -8.1 | 4.7 | 0.4
SMILES | FBW7 activator | TEAD-YAP block | MITF inh | GPR151 activ
CCOc1ccccc1C(=O)Nc1cccc(C(F)(F)F)c1 | -0.1 | 17.4 | 8.7 | -1.2
OCC1CCCCN1Cc1cccc(Cl)c1Cl (stereo not drawn) | 1.1 | 2.6 | 6.3 | -1.3
COc1ccc([N+](=O)[O-])cc1N(CC(=O)Nc1cccc(C(F)(F)F)c1)S(C)(=O)=O | -0.1 | 1.8 | -16.0 | 0.8
CCOC(=O)c1c(NC(=O)c2ccc(C(F)(F)F)cc2)sc2c1CCCC2 | 0.2 | -1.6 | 3.8 | -0.6
CC(C)c1ccc(C(Nc2ccccn2)c2ccc3cccnc3c2O)cc1 (stereo not drawn) | -0.2 | 62.9* | 17.5 | 1.3
CCCNc1nc(-c2ccc(OC)cc2)nc2c1ncn2-c1ccsc1 | 0.1 | 6.2 | -2.0 | 0.1
Cc1cc(C(=O)N/N=C(\CCC(=O)O)c2cccs2)c2ccccc2n1 | 0.3 | 51.3* | 11.5 | -0.3
CCCn1cc(NC(=O)C2CC(c3ccccc3NC(C)=O)=NO2)cn1 (stereo not drawn) | -0.1 | 1.9 | -8.9 | 0.0
CCn1cc(/C=C/c2nc(O)c([N+](=O)[O-])c(=O)[nH]2)c2ccccc21 | 0.0 | -4.7 | 6.0 | 0.5
CN(C)CC#CCOC(c1ccccc1)c1ccccc1 | -0.2 | -0.6 | 4.8 | -0.8
COc1ccc(Cl)cc1NC(=O)C1(S(=O)(=O)c2ccc(C)cc2)CC1 | 0.5 | 4.7 | 7.1 | 0.6
CCn1nc2c3c(C)c(C)sc3nc(C(C)C)n2c1=O | -0.1 | 6.3 | 4.7 | 1.8
CC(=O)Nc1ccc(/C=C2\CCc3ccccc3C2=O)cc1 | -0.1 | 69.7* | 5.8 | 0.4
COc1ccc2cc(-c3cc(C(=O)N4CCN(CCO)CC4)c4ccccc4n3)ccc2c1 | 0.1 | 69.9* | -1.3 | -0.9
CCC(=O)c1c(C)nc2n(C)c3ccccc3n12 | 0.3 | 1.7 | -21.3 | 1.2
COc1ccc(CNc2nc(C)nc3sc4c(c23)CCC4)cc1OC | -0.2 | 3.3 | 3.5 | 0.9
Cc1cc(O)c(C)c(O)c1/C=N\NC(=O)CNC(=O)C(c1ccccc1)c1ccccc1 | 0.1 | 32.9* | 16.9 | 0.0
CC(C)N(C)Cc1nnnn1CC(=O)NCC1CCN(CCc2ccccc2)CC1 | 0.0 | 13.7 | 9.1 | -0.6
COc1ccccc1N1CCN(CC(O)COc2cccc3ccccc23)CC1 (stereo not drawn) | 0.2 | 38.4*! | 12.5 | -0.3
CCCCOC(=O)c1cc(-c2ccc(C)cc2)nc2c(C)cccc12 | 0.2 | 7.2 | 1.9 | -1.4
Cc1ccccc1Nc1nc2nonc2nc1N/N=C/c1ccc(F)cc1 | 0.1 | 6.3 | 1.7 | 1.3
Nc1ncc(-c2cccc3ncccc23)nc1NCc1ccccc1 | 0.6 | 48.2* | 21.5 | 1.0
Cn1c(=O)oc2cc(S(=O)(=O)N3CCCc4ccccc43)ccc21 | 0.8 | 55.1* | 8.1 | -0.6
CCc1ccc(C2=NC(C)(CC)NC(c3cc(Cl)ccc3O)C2)cc1 (stereo not drawn) | 0.0 | 2.3 | 0.6 | 1.4
C=C(C)CCC(C)N1CCC(n2nccc2NC(=O)Cc2ccccc2)CC1 (stereo not drawn) | 0.0 | -7.7 | 3.1 | 0.2
SMILES | FBW7 activator | TEAD-YAP block | MITF inh | GPR151 activ
CCN(CC)C(=O)CSc1nc2n[nH]c(C)c2c(=N)n1-c1cccc(OC)c1 | -0.1 | 43.8* | 7.7 | 0.5
O=C(CCl)Nc1ccc(Cl)c([N+](=O)[O-])c1 | 0.0 | 73.9* | -6.1 | -0.2
COc1cccc(NC(=O)c2cc(C)ccc2C)c1 | -0.1 | 0.9 | -3.9 | 0.9
O=C(NC(c1ccc2c(c1)OCO2)c1ccccn1)C1CCN(C(=O)c2cccs2)CC1 (stereo not drawn) | -0.1 | 2.2 | -3.8 | 0.8
c1ccc(N2CCN(c3nc(Nc4ccc(N5CCOCC5)cc4)c4ncn(-c5ccsc5)c4n3)CC2)nc1 | 0.1 | 37.9* | 20.4 | 0.1
N#Cc1c(NC(=O)c2ccc3ncsc3c2)sc2c1CCC2 | -0.1 | -12.5 | 1.2 | -0.8
O=C1N(c2ccccc2)C[C@@H]2C[C@@H](c3cc4ccccc4o3)N3CCC[C@@]123 | 0.1 | 64.5* | 1.4 | -0.9
Cc1onc(-c2ccccc2Cl)c1-c1nc(-c2cccnc2)no1 | 0.0 | 58.0* | 3.5 | -1.8
